Results reported in PubChem BioAssay (Tox21).
Records with an inconclusive call do not appear. The source made the active and inactive calls. Unless noted, calls come from the whole dose curve; as a rule, active = well fitted curve in the direction sought with a large enough effect in the repeat runs; inconclusive = weak or mixed curves; inactive = no such curve, though single readings can be large; an effect the other way counts as inactive or inconclusive.

Columns and labels:
[1] = qHTS assay to identify small molecule agonists of the peroxisome proliferator-activated receptor delta (PPARd) signaling pathway - cell viability counter screen (AID 743211); note: nearly all actives have a fitted effect of over 55% in size
Summary of the method: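 HEK293H PPARd-bla, 3000 cells/well; 5 h preincubation 37C/5% CO2; cpd in DMSO, 17 h 37C; B/G FRET substrate 2 h RT; CellTiter-Glo 30 min RT, luminescence.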

[2] = qHTS assay to identify small molecule antagonists of the peroxisome proliferator-activated receptor delta (PPARd) signaling pathway - cell viability counter screen (AID 743213); note: nearly all actives have a fitted effect of over 50% in size
Summary of the method: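 Cytotoxicity counter screen: CellTiter-Glo luminescence read 30 min after addition, in the same wells as the reporter assay. There, PPARd UAS-bla HEK293H cells (3000/well) were treated 17 h at 37 C with compound and 300 nM L165041.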

[3] = qHTS assay to identify small molecule agonists of the farnesoid-X-receptor (FXR) signaling pathway - cell viability counter screen (AID 743218); note: nearly all actives have a fitted effect of over 45% in size; note: potency is the fitted concentration of half-maximal effect
Summary of the method: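 Viability counter screen in the same wells: CellTiter-Glo luminescence, 30 min room-temperature incubation, measured after the beta-lactamase read. Cells were GeneBLAzer FXR-UAS-bla HEK 293T, compound-treated 16 h at 37C.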

[4] = qHTS assay to identify small molecule antagonists of the farnesoid-X-receptor (FXR) signaling pathway - cell viability counter screen (AID 743221; active = well fitted cell-killing curve with a large enough effect in the repeat runs, not every such curve was filed as active; note: nearly all actives have a fitted effect of over 50% in size; note: potency is the fitted concentration of half-maximal effect)
Summary of the method: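 Luminescence from CellTiter-Glo measures cytotoxicity in GeneBLAzer FXR-UAS-bla HEK 293T cells. Cells were exposed to compounds with 50 uM chenodeoxycholic acid (final) for 16 h at 37 C, in wells also used for the reporter readout.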

[5] = target: Vitamin D3 receptor (Homo sapiens) (UniProt P11473); test: qHTS assay to identify small molecule agonists of the vitamin D receptor (VDR) signaling pathway (AID 743222; calls by dose curve)
Summary of the method: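 Agonist mode, beta-lactamase reporter: fluorescence from LiveBLAzer B/G FRET substrate (2 h, room temperature) read after 16 h compound treatment at 37 C of VDR-bla cells, which were pre-incubated 4 h after seeding.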

[6] = target: Vitamin D3 receptor (Homo sapiens) (UniProt P11473); test: qHTS assay to identify small molecule antagonists of the vitamin D receptor (VDR) signaling pathway (AID 743223; active = well fitted inhibition curve with a large enough effect in the signal ratio in the repeat runs, not every such curve was filed as active; the % refers to the signal ratio)
Summary of the method: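 Antagonist mode uses 1alpha,25-dihydroxyvitamin D3 at 3 nM final as stimulus. VDR-bla cells receive compounds in DMSO, incubate 16 h at 37C, then a beta-lactamase FRET substrate for 2 h at room temperature before fluorescence measurement.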

[7] = target: Peroxisome proliferator-activated receptor delta (Homo sapiens) (UniProt Q03181); test: qHTS assay to identify small molecule agonists of the peroxisome proliferator-activated receptor delta (PPARd) signaling pathway (AID 743212; calls by dose curve;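 note: HEK293H cells with PPARd UAS beta-lactamase reporter GeneBLAzer system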)
Summary of the method: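 Steps: seed PPARd-bla HEK293H cells; incubate 5 h, 37 C, 5% CO2; add compounds in DMSO; incubate, 37 C; add LiveBLAzer B/G FRET substrate; hold 2 h at room temperature; measure fluorescence.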

[8] = target: Bile acid receptor (Homo sapiens) (UniProt Q96RI1); test: qHTS assay to identify small molecule antagonists of the farnesoid-X-receptor (FXR) signaling pathway (AID 743217; active = well fitted inhibition curve with a large enough effect in the signal ratio in the repeat runs, not every such curve was filed as active; the % refers to the signal ratio)
Summary of the method: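 Antagonist mode: chenodeoxycholic acid at 50 uM final stimulates a UAS-driven beta-lactamase reporter in HEK 293T FXR-bla cells during 16 h, 37C compound exposure. Read-out is FRET substrate fluorescence after 2 h at room temperature.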

[9] = target: Bile acid receptor (Homo sapiens) (UniProt Q96RI1); test: qHTS assay to identify small molecule agonists of the farnesoid-X-receptor (FXR) signaling pathway (AID 743220; active = well fitted activation curve with a large enough effect in the signal ratio in the repeat runs, not every such curve was filed as active; the % refers to the signal ratio)
Summary of the method: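 FXR-UAS-bla HEK 293T cells carrying a UAS-driven beta-lactamase reporter were plated for 5 h at 37C/5% CO2, then exposed to DMSO-dissolved Tox21 10K compounds for 16 h at 37C. A LiveBLAzer B/G FRET substrate was loaded for 2 h at room temperature before fluorescence reading.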

[10] = target: Peroxisome proliferator-activated receptor delta (Homo sapiens) (UniProt Q03181); test: qHTS assay to identify small molecule antagonists of the peroxisome proliferator-activated receptor delta (PPARd) signaling pathway (AID 743215; active = well fitted inhibition curve with a large enough effect in the signal ratio in the repeat runs, not every such curve was filed as active; the % refers to the signal ratio;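 note: cells stimulated with agonist L165041 at 300 nM final during compound exposure; series mostly up to about 62 µM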)
Summary of the method: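 Agonist L165041 (300 nM final) added with compound to PPARd-bla HEK293H UAS-bla reporter cells; 17 h incubation at 37 C. Read-out: LiveBLAzer FRET substrate, 2 h at room temperature, fluorescence intensity.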

Measured: Potency

Chain of Vitamin D3 receptor (Homo sapiens) (P11473 whole entry, looked up): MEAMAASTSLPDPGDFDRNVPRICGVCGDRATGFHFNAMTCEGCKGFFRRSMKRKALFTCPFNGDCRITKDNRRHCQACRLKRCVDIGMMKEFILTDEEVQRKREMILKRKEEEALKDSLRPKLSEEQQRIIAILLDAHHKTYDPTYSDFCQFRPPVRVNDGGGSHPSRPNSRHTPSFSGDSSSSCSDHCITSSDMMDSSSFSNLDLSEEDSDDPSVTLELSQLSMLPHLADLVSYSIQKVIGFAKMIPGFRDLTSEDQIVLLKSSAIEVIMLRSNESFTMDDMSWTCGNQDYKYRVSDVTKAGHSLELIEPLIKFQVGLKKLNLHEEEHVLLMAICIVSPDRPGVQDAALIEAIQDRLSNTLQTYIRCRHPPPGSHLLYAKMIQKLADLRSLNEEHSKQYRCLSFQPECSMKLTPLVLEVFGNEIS
Chain of Peroxisome proliferator-activated receptor delta (Homo sapiens) (Q03181 whole entry, looked up): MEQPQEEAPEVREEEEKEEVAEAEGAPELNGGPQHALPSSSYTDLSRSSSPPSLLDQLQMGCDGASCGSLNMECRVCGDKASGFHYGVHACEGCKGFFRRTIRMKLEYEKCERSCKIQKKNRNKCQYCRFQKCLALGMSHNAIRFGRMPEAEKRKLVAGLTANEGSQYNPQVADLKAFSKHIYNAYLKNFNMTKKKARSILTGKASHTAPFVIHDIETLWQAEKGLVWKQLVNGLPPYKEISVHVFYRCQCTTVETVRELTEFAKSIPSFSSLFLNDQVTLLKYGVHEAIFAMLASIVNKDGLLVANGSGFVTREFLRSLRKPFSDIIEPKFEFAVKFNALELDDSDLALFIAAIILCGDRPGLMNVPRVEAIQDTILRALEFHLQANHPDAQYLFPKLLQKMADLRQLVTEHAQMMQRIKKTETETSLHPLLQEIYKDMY
Chain of Bile acid receptor (Homo sapiens) (Q96RI1 whole entry, looked up): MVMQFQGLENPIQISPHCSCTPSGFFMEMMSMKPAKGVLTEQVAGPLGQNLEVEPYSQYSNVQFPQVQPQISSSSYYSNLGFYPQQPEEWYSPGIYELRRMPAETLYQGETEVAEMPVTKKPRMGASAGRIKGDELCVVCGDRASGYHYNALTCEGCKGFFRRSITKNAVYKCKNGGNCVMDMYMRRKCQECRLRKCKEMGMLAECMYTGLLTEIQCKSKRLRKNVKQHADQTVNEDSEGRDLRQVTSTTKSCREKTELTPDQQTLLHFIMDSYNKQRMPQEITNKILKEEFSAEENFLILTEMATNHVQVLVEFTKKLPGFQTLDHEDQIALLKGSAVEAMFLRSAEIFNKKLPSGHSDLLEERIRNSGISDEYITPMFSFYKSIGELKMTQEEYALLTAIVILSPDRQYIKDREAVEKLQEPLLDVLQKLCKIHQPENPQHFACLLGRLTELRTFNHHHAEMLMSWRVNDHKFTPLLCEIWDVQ

Nc1ccc(F)cc1F
inactive: [1] | [2] | [3] | [4] | [5] | [6]

FC1(F)C(F)(F)C(F)(F)C2(F)C(F)(C1(F)F)C(F)(F)C(F)(F)C1(F)C(F)(F)C(F)(F)C(F)(F)C(F)(F)C12F (configuration not stated)
inactive: [7] | [2] | [3] | [4] | [5]

Nc1ccc(C(=O)Oc2ccccc2)c(O)c1
not listed: [1] | [6] | [10]
inactive: all other assays above

C=CC(C)CCC=C(C)C (configuration not stated)
inactive: [7] | [3] | [4] | [5]

NCCOCCOCCN
active: [3] 6.92 µM | [4] 19.5 µM
inactive: [2] | [5]

c1ccc(CN(Cc2ccccc2)Cc2ccccc2)cc1
inactive: [2] | [3] | [4] | [5] | [6]

Oc1ccc(CCNCCCCCCNCCc2ccccc2)cc1O
inactive: [7] | [2] | [8] | [3] | [9] | [6]

Oc1ccc(Oc2ccccc2)cc1
inactive: [7] | [2] | [8] | [3] | [9] | [5]

Cc1ccc(Cl)c(OCC(O)CNC(C)(C)C)c1 (configuration not stated)
inactive: [7] | [10] | [3] | [4] | [5] | [6]

CC1=C(C)C(=O)C(CCCCC#CCCCC#CCO)=C(C)C1=O
inactive: [2] | [8] | [3] | [4]

CCCCCCC/C=C/C=O
inactive: [2] | [3] | [4] | [5] | [6]

O=Cc1ccc(Cl)c([N+](=O)[O-])c1
inactive: [2] | [10] | [3] | [9] | [4] | [5]

CC(C)(Cc1c[nH]c2ccccc12)NCC(O)COc1ccccc1C#N (configuration not stated)
inactive: [7] | [10] | [8] | [9]

Cc1ccc(S(=O)(=O)NC(=O)NC2CCCC2)cc1
inactive: [2] | [3] | [4] | [5]

CC(=O)c1ccc(Cl)c(Cl)c1Cl
inactive: [2] | [3] | [5]

CC(C)C[C@H](NC(=O)[C@H](Cc1ccccc1)NC(=O)c1cnccn1)B(O)O
active: [4] 0.298 µM

C/C(=C(\CCO)SS/C(CCO)=C(\C)N(C=O)Cc1cnc(C)nc1N)N(C=O)Cc1cnc(C)nc1N
inactive: [2] | [3] | [4] | [5] | [6]

Cc1cc(C)c(C)c(O)c1
inactive: [7] | [3] | [5] | [6]

CCCC1CCCC(=O)O1 (configuration not stated)
inactive: [2] | [10] | [3] | [4]

CCCOC(C)=O
inactive: [10] | [3]

O=P(c1ccccc1)(c1ccccc1)c1ccccc1
not listed: [1] | [7]
inactive: all other assays above

CC(=O)Oc1cccc2c1C(=O)c1c(OC(C)=O)cc(C(=O)O)cc1C2=O
inactive: [2] | [4]

CCC(C)CCCC(C)(C)O (configuration not stated)
inactive: [7] | [2] | [3] | [5]

Nc1cccc2c(=O)[nH][nH]c(=O)c12
inactive: [7] | [10] | [8] | [3] | [9] | [4]

C(/C=C/C=C/Nc1ccccc1)=Nc1ccccc1
not listed: [1] | [4] | [7]
inactive: all other assays above

C[C@H](CN1CCCC1)C(=O)c1ccc(C(F)(F)F)cc1
not listed: [1] | [2] | [6]
inactive: all other assays above

COc1ccnc2c1CCCCC2S(=O)c1nc2ccccc2[nH]1 (configuration not stated)
inactive: [2] | [3] | [4] | [5] | [6]

Cc1cc(SC2=C(O)C[C@@](CCc3ccc(N)cc3)(C(C)C)OC2=O)c(C(C)(C)C)cc1CO
inactive: [7] | [2] | [3] | [9] | [4] | [5]

CC(O)C(C)O (configuration not stated)
inactive: [7] | [10] | [4] | [5] | [6]

Cc1ccc(NC(=O)c2ccc(CN3CCN(C)CC3)cc2)cc1Nc1nccc(-c2cccnc2)n1
inactive: [3] | [4]

O=C(O)c1cc(C(=O)O)cc([N+](=O)[O-])c1
inactive: [2] | [3] | [4] | [5]

CCc1ccc2c(c1)C(=O)c1ccccc1C2=O
inactive: [2] | [5]

FC(F)(Cl)C(F)(Cl)Cl
inactive: [7] | [2] | [5] | [6]

C=C[Si](OCC)(OCC)OCC
inactive: [2] | [3] | [4] | [5]

O=C(C1CCCCC1)N1CC(=O)N2CCCc3ccccc3C2C1 (configuration not stated)
inactive: [2] | [10] | [3] | [4]

COc1cccc([C@H](O)C2CCN(CCc3ccc(F)cc3)CC2)c1OC
not listed: [1] | [2] | [6]
inactive: all other assays above

CCc1c(C)[nH]c2c1C(=O)C(CN1CCOCC1)CC2 (configuration not stated)
not listed: [1] | [6] | [10]
inactive: all other assays above

O=C(OC1C[C@H]2CC[C@@H](C1)[N+]21CCCC1)C(O)(c1ccccc1)c1ccccc1 (some centres not stated)
inactive: [2] | [3] | [4] | [5] | [6]

CC(CCl)OC(C)CCl (configuration not stated)
inactive: [7] | [2] | [3]

CC(C)(C(=O)O)c1ccc(C(O)CCCN2CCC(C(O)(c3ccccc3)c3ccccc3)CC2)cc1 (configuration not stated)
inactive: [7] | [2] | [3] | [5]
